Data from PubChem BioAssay AID2177 (The Scripps Research Institute Molecular Screening Center, 2009).
In all, about 320,000 compounds went through this assay and about 1,200 (0.38%) were called active.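 Rule for the calls: active = inhibition above the screen-wide mean plus 3 SD, limit set per campaign (cut at about 26% in these data); inactive = the rest.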 What follows is part of a selection rich in actives, with near analogues and random picks from the rest.

Biological target: Acyl-protein thioesterase 2 (Homo sapiens) (UniProt O95372)
Sequence (O95372 whole entry, looked up): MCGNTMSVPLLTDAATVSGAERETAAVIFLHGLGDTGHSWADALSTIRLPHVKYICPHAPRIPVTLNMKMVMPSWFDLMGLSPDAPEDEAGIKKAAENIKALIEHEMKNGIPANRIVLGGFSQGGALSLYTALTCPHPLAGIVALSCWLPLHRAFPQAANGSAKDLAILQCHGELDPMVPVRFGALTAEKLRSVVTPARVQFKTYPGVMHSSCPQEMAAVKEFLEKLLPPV
Assay: inhibition of human lysophospholipase 2 – biochemical, fluorescence polarization, FP-Rh probe ABPP, counter-screen for PME1 inhibitor project, primary screen (AID 2177);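 note: 0% = LYPLA2 with DMSO and 100% = wells lacking LYPLA2 enzyme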
Conditions: recombinant LYPLA2, FP-Rh probe fluorescence polarization; at 5.9 µM; hits give high values

Row | Structure (SMILES) | inhibition
1 | COc1ccc(OC)c(NC(=O)c2cccc(S(=O)(=O)N3CCN(C(C)=O)CC3)c2)c1 | -0.81% (inactive)
2 | COc1ccccc1N1CC(C(=O)NCCN2C(=O)S/C(=C\c3cccnc3)C2=O)CC1=O (configuration not stated) | 1.85% (inactive)
3 | O=C(O)c1ccc(/C=N/NC(=S)NCc2ccccc2)cc1 | -7.47% (inactive)
4 | COC(=O)c1ccccc1NC(=O)CN(Cc1ccccc1)S(C)(=O)=O | -8.82% (inactive)
5 | O=C(Nc1ccccc1F)c1ccc(Cn2cc(Br)cn2)cc1 | -5.94% (inactive)
6 | C[N+]1(CC(O)COc2ccccc2)CCN(C(=O)c2ccc([N+](=O)[O-])cc2)CC1 (configuration not stated) | -1.46% (inactive)
7 | COc1ccc(CCNc2nc(-c3cccc(NC(C)=O)c3)cs2)cc1OC | 31.9% (active)
8 | CCN(CC(=O)Nc1ccccc1OC)C(=O)CC1CC2CCC1C2 (configuration not stated) | 4.24% (inactive)
9 | COc1ccccc1NC(=O)CSc1nnc(CNC(=O)c2ccccc2F)o1 | -2.81% (inactive)
10 | CN(CCC(=O)Nc1cc(S(=O)(=O)N(C)C)ccc1Cl)CC(=O)Nc1ccc(F)cc1 | -4.23% (inactive)
11 | CCN(CC)c1ccc(C(=O)NNC(=O)CCc2nc3ccccc3c(=O)[nH]2)cc1 | 26.9% (active)
12 | O=C(CCl)NNc1cccc(Cl)n1 | -5.01% (inactive)
13 | Oc1ccc(N=Cc2sc3ccccc3c2Cl)cc1 | 7.6% (inactive)
14 | O=C(Cc1ccc(Br)cc1)NCCN1CCOCC1 | 4.15% (inactive)
15 | O=S(=O)(Nc1ccc(Cl)cn1)c1cnc(Cl)c(Br)c1 | 2.67% (inactive)
16 | Cc1nc([N+](=O)[O-])cn1CC(=O)Nc1ccc(Cl)cc1 | 35.7% (active)
17 | O=C(COC(=O)c1ccccc1)Nc1ccccc1Sc1ccccc1 | -10.2% (inactive)
18 | CC(=O)Nc1ccc(N2C(=O)CCC2=O)cc1C | 2% (inactive)
19 | Cc1ccc(S(=O)(=O)N(CC(=O)NCc2ccco2)c2ccccc2C)cc1 | -4.36% (inactive)
20 | CC(=O)c1ccc(N2CCN(C(=O)C3CCN(S(=O)(=O)c4ccc5c(c4)CC(C)N5C(=O)C4CC4)CC3)CC2)cc1 (configuration not stated) | 75% (active)
21 | CSc1cccc(NC(=O)CN2C(=O)COc3ccc(S(=O)(=O)N4CCOCC4)cc32)c1 | 35.7% (active)
22 | COc1ccc([C@H]2CC(=O)C=C(c3ccc(C)cc3)C2)cc1 | 15.7% (inactive)
23 | COc1ccc(C(=O)OCC(=O)NC(=O)CCSc2ccccc2)cc1 | 28.6% (active)
24 | CCOc1ccc(N2CC(C(=O)NCCN3C(=O)S/C(=C\c4cccnc4)C3=O)CC2=O)cc1 (configuration not stated) | 6.19% (inactive)
25 | O=C(c1ccc(F)c(S(=O)(=O)N2CCOCC2)c1)N(CCc1ccccc1)Cc1ccccc1 | 5.14% (inactive)
26 | O=C(COc1ccccc1)Nc1ccc(N2CCN(C(=O)c3cccs3)CC2)cc1 | 7.89% (inactive)
27 | CCC(=O)c1ccc(OCC(O)CN2CC(C)OC(C)C2)cc1 (configuration not stated) | 2.23% (inactive)
